From PubChem BioAssay
The source made the active and inactive calls.

Tests used:
[1] = E. coli DRC41 culture turbidity changes, primary screen, E. coli filamentation inducer project, strain DRC41, OD650, 48 h (AID 1152);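 further: E. coli MC1000 strain DRC41 lacking acrAB efflux pump and sulA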; details: E. coli DRC41 (acrAB sulA), higher = more signal, called active from +8 up or from −8 down
[2] = small-molecule binders of probe aLefty1, primary screen, biochemical, small-molecule microarray, 635/667 nm fluorescence (AID 1153); details: higher = more signal;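 further: score merges spot fluorescence with signal-to-noise ratio from the scanned slide images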
[3] = PSAC antagonists in infected red cells, primary screen, cell-based, P. falciparum Indochina, OD700, 1 h (AID 1154); details: P. falciparum Indochina infected RBC osmotic lysis, higher = more signal, called active from +8 up or from −8 down
[4] = PSAC antagonists in infected red cells, primary screen, cell-based, P. falciparum Indochina, OD700, 2 h (AID 1155);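 further: lysis reports solute entry through the parasite surface anion channel PSAC; channel blockers reduce lysis of infected cells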; details: P. falciparum Indochina infected erythrocytes, osmotic lysis OD700; higher = more signal, called active from +8 up or from −8 down
[5] = osmotic lysis modulators in infected erythrocytes, primary screen, PSAC antagonist project, cell-based, P. falciparum Indochina, OD700, 3 h (AID 1156); details: higher = more signal, called active from +8 up or from −8 down
[6] = PSAC antagonists in infected red cells, primary screen, cell-based, P. falciparum Indochina, OD700, 18 h (AID 1157); details: P. falciparum Indochina infected erythrocytes, osmotic lysis OD700, 18 h; higher = more signal, called active from +8 up or from −8 down
[7] = modulators of S6 phosphorylation in cells, primary screen, cell-based, A549, cytoblot, luminescence, serum-stimulated (AID 1158); details: A549 phospho-S6 cytoblot, 5 h, higher = more signal;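 further: serum-stimulated A549 lung adenocarcinoma cells; signal is phosphorylated S6 detected by cytoblot immunostaining with HRP secondary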
[8] = target: NADPH oxidase 2 (Homo sapiens) (UniProt P04839); test: NOX2-dependent H2O2 signal modulators, primary screen, NOX inhibitor project, cell-based, HEK293-NOX2, PMA-stimulated, Amplex Red fluorescence (AID 1159); details: 45 min, higher = more signal, called active from +8 up or from −8 down; further: test concentration not given here
[9] = target: NADPH oxidase 4 (Homo sapiens) (UniProt Q9NPH5); test: NOX4-dependent H2O2 signal modulators, primary screen, NOX inhibitor project, cell-based, HEK293-NOX4, tetracycline-induced, Amplex Red fluorescence (AID 1160); details: 45 min, higher = more signal, called active from +8 up or from −8 down
[10] = target: NADPH oxidase 5 (Homo sapiens) (UniProt Q96PH1); test: NOX5-dependent H2O2 signal modulators, primary screen, NOX inhibitor project, cell-based, HEK293-NOX5, Amplex Red fluorescence (AID 1161); details: HEK293-NOX5, ionomycin, 45 min, higher = more signal
[11] = A549 cell viability effects, profiling panel, calcein-AM fluorescence, 48 h, basal (AID 1162); details: higher = more signal; further: test concentration not given here
[12] = adipocyte viability effects, profiling panel, cell-based, 3T3-L1 adipocytes, calcein-AM fluorescence, 48 h, basal (AID 1163); details: 3T3-L1 adipocytes viability, higher = more signal; further: test concentration not given here
[13] = HepG2 cell viability effects, profiling panel, calcein-AM fluorescence, 48 h, basal (AID 1164); details: higher = more signal; further: test concentration not given here
[14] = MM1S cell viability effects, profiling panel, calcein-AM fluorescence, 48 h, basal (AID 1165); details: higher = more signal;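 further: viability of MM1S multiple myeloma cells under basal unstimulated conditions; test concentration not given here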
[15] = basal RPMI8226 viability, no added stimulus, profiling panel, cell-based, calcein-AM fluorescence, 48 h, PK04 Diversity Set (AID 1166); details: RPMI8226 myeloma viability, higher = more signal;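 further: cells grown under basal conditions without added stimulus; test concentration not given here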
[16] = basal HepG2 mitochondrial membrane potential changes, profiling panel, cell-based, JC-1 fluorescence, 24 h, 100 nL compound (AID 1167); details: higher = more signal; further: test concentration not given here
[17] = basal 3T3-L1 adipocyte mitochondrial potential changes, profiling panel, cell-based, JC-1 fluorescence, 3T3-L1 adipocytes, 24 h, 100 nL compound (AID 1168); details: JC-1 mitochondrial fluorescence, higher = more signal, called active from +8 up or from −8 down; further: test concentration not given here
[18] = basal RPMI8226 mitochondrial membrane potential changes, profiling panel, cell-based, JC-1 fluorescence, 24 h, 100 nL compound (AID 1169); details: RPMI8226 myeloma, JC-1 mitochondrial potential fluorescence, higher = more signal; further: test concentration not given here
[19] = basal MM1S mitochondrial membrane potential changes, profiling panel, cell-based, JC-1 fluorescence, 24 h, 100 nL compound (AID 1170); details: higher = more signal; further: test concentration not given here
[20] = A549 lung cancer cell viability effects, profiling panel, resazurin fluorescence, 24 h, PK04 Diversity Set (AID 1171); details: higher = more signal, called active from +8 up or from −8 down; further: test concentration not given here

NADPH oxidase 4 (Homo sapiens), sequence (Q9NPH5 whole entry, looked up): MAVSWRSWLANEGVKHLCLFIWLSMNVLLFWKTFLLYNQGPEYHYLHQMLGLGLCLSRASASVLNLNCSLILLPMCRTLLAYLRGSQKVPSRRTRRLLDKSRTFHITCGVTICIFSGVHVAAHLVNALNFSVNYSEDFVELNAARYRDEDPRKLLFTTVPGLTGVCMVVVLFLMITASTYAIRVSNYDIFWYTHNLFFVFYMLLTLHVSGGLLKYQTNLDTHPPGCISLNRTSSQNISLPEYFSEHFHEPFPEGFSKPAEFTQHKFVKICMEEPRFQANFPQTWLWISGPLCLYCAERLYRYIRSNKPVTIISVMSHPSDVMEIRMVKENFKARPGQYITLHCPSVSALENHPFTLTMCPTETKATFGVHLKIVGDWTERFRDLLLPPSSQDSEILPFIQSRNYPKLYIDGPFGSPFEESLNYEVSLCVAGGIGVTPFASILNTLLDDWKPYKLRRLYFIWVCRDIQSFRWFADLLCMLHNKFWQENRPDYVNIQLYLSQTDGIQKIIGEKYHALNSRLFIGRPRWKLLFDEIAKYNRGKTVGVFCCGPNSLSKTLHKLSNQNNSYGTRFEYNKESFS
NADPH oxidase 5 (Homo sapiens), sequence (Q96PH1 whole entry, looked up): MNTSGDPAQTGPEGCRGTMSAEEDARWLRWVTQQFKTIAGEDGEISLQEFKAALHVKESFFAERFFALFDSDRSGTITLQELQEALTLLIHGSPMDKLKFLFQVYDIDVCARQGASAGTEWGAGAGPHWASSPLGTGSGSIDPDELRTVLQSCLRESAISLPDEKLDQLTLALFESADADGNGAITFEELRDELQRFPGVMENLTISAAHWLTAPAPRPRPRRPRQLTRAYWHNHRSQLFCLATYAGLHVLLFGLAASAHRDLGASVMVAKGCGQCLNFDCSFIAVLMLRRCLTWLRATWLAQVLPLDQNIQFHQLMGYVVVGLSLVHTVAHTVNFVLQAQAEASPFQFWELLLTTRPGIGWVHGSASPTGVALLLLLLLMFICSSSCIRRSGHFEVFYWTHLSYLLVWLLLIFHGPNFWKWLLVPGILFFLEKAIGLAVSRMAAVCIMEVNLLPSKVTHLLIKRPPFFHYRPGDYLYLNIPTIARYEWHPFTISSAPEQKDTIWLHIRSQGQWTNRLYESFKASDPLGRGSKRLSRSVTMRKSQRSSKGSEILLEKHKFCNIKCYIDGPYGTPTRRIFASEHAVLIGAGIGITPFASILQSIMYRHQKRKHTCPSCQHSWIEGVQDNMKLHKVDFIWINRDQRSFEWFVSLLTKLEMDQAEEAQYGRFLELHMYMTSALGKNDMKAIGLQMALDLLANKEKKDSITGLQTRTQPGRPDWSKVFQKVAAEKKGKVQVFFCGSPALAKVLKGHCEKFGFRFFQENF
NADPH oxidase 2 (Homo sapiens), sequence (P04839 whole entry, looked up): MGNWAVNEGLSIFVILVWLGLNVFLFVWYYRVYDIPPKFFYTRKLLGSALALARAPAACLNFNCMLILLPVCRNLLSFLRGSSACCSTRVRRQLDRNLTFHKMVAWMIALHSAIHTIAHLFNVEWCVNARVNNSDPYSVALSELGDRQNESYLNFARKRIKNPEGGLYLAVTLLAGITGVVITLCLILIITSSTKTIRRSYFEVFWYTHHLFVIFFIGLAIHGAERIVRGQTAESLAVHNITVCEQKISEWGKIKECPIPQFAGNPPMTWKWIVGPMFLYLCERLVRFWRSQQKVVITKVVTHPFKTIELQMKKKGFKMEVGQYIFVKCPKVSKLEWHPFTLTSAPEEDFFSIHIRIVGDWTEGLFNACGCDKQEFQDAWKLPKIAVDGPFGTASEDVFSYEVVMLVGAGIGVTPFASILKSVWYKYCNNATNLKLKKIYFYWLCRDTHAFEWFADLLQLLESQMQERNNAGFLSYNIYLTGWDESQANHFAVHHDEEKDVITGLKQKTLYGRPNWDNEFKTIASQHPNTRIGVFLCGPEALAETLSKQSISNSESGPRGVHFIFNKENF

Row | SMILES | z-score [1] | composite z-score [2] | z-score [3] | z-score [4] | z-score [5] | z-score [6] | z-score [7] | z-score [8] | z-score [9] | z-score [10] | z-score [11] | z-score [12] | z-score [13] | z-score [14] | z-score [15] | z-score [16] | z-score [17] | z-score [18] | z-score [19] | z-score [20]
1 | COCC(=C=CC[C@@H](O)c1ccc(OCCO)cc1)C[C@@H](O)c1ccccn1 | -0.125 (inactive) | -0.0061 | 6.36 (inactive) | 0.848 (inactive) | -0.315 (inactive) | 0.429 (inactive) | -0.577 | -0.0904 (inactive) | 0.654 (inactive) | 0.177 | -0.583 | -0.936 | -0.239 | -0.149 | -0.349 | -0.964 | -0.522 (inactive) | 0.375 | -0.719 | 0.192 (inactive)
2 | [N-]=[N+]=NCc1ccccc1C[C@@]1(C(=O)NCC(O)CO)N=C(c2ccc(OCCCO)cc2)O[C@@H]1c1ccccc1 (stereo not given in full) | 0.0346 (inactive) | 0.237 | 25.3 (active) | 16.3 (active) | -1.11 (inactive) | 2.07 (inactive) | -0.11 | 0.0842 (inactive) | 1.28 (inactive) | 2.5 | -1.64 | 0.195 | -3.17 | -3.22 | -1.82 | -2.54 | 1.67 (inactive) | -1.12 | -0.123 | -1.01 (inactive)
3 | COCCCNC(=O)[C@@]1(Cc2ccccc2)N=C(c2ccc(OCCCO)cc2)O[C@H]1c1ccccc1CN=[N+]=[N-] | 0.576 (inactive) | 0.272 | 14.3 (active) | 1.83 (inactive) | 1.75 (inactive) | 0.94 (inactive) | -0.443 | -4.56 (inactive) | -0.271 (inactive) | -0.67 | 0.925 | -0.703 | 0.941 | -0.0943 | -1.75 | 1.31 | 0.571 (inactive) | -1.26 | -0.918 | -0.484 (inactive)
4 | C=C(CCCC)/C(=C/C[C@H](OC(C)=O)c1ccccc1OCCO)c1cnc2ccccc2c1 | -0.413 (inactive) | -0.0054 | 17.5 (active) | 2.17 (inactive) | 1.32 (inactive) | 0.996 (inactive) | -0.0149 | -1.41 (inactive) | -0.361 (inactive) | -1.62 | 0.615 | -0.466 | 0.0984 | -3.37 | -2.83 | 1.14 | -1.26 (inactive) | -0.247 | -0.172 | -0.344 (inactive)
5 | O=C1C[C@@](C(=O)NCc2ccccc2)(c2ccc([N+](=O)[O-])cc2)[C@@H](c2ccc(CO)cc2)N1CC12CC3CC(CC(C3)C1)C2 | 0.874 (inactive) | -0.287 | 5.33 (inactive) | 0.786 (inactive) | 3.76 (inactive) | 0.674 (inactive) | -0.0355 | 0.208 (inactive) | -0.821 (inactive) | 1.1 | -0.702 | 0.0687 | -0.487 | -2.81 | -4.32 | 2.17 | 0.112 (inactive) | -0.552 | -1.2 | -3.09 (inactive)
6 | O=C1C2C=CC(C(O)c3ccc4c(c3)OCO4)N(Nc3ccc([N+](=O)[O-])cc3)C2C(=O)N1c1ccccc1 (stereo not given) | -0.81 (inactive) | -0.101 | 18.1 (active) | 3.98 (inactive) | 1.4 (inactive) | 1.66 (inactive) | -0.363 | -1 (inactive) | -3.31 (inactive) | -2.1 | -0.649 | -1.09 | 0.199 | 0.259 | -0.169 | -0.941 | -0.856 (inactive) | 0.575 | -0.77 | -0.0894 (inactive)
7 | OCCCC1=CC(C2CC2)N(Cc2cccc(OC(F)(F)F)c2)CC1 (stereo not given) | -0.469 (inactive) | -0.0813 | 1.82 (inactive) | 0.539 (inactive) | 0.982 (inactive) | 0.675 (inactive) | 0.473 | -1.2 (inactive) | -0.822 (inactive) | -1.48 | -0.346 | 0.643 | 0.43 | -0.522 | 0.0997 | 0.64 | 0.319 (inactive) | 0.48 | 0.572 | 1.83 (inactive)
8 | CCOC(=O)C1=CC[C@@H](c2ccccc2)N(S(=O)(=O)c2ccc(C)cc2)[C@H]1c1ccc(CC)cc1 | -0.688 (inactive) | 0.166 | 0.874 (inactive) | 0.991 (inactive) | -0.862 (inactive) | 0.361 (inactive) | -0.253 | 0.711 (inactive) | 0.029 (inactive) | 0.46 | -0.516 | -0.932 | -0.217 | 0.677 | 0.0825 | 5.94 | -0.149 (inactive) | -0.27 | -1.84 | 1.48 (inactive)
9 | CCOC(=O)C[C@H]1[C@H](OC(=O)c2ccc(C(=O)c3ccccc3)cc2)[C@@H](NC(=O)c2ccccc2)c2cc(OCCCO)ccc2N1C(=O)c1ccccc1 | -0.402 (inactive) | 0.228 | 2.54 (inactive) | 0.218 (inactive) | 0.0495 (inactive) | 0.357 (inactive) | -0.294 | -0.613 (inactive) | 0.646 (inactive) | 0.0914 | 0.223 | 1.05 | 0.496 | 0.358 | 0.17 | 0.601 | 0.00705 (inactive) | 0.892 | 0.0929 | 0.254 (inactive)
10 | [N-]=[N+]=NCc1ccccc1[C@@H]1OC(c2ccc(OCCCO)cc2)=N[C@]1(CCS(=O)(=O)c1ccccc1)C(N)=O | 1.06 (inactive) | 0.428 | 26.4 (active) | 14.7 (active) | 0.618 (inactive) | 1.75 (inactive) | -0.353 | -0.282 (inactive) | 1.13 (inactive) | 2.23 | 0.338 | -0.676 | 0.834 | 0.369 | 0.102 | -1.67 | -0.0551 (inactive) | -0.875 | -1.16 | -0.174 (inactive)
